Source: the supplement of paper PMC11732987, “Enantioselective OTUD7B fragment discovery through chemoproteomics screening and high-throughput optimisation” (Communications Chemistry, 2025)

How the values were obtained:
Test in all cases: log2 ratio of Biotin-Ahx-Ub-VS probe labelling (fragment/DMSO); higher = less target engagement (more negative = stronger competition), active = hit call of the paper (q ≤ 0.05, log2 ratio ≤ -1)
Conditions in all cases: compound concentration: 200 uM; treatment time: 3 h
USP34 = USP34 (UniProt Q70CQ2)
Sequence of USP34 (Q70CQ2 whole entry, the tested form may be a part): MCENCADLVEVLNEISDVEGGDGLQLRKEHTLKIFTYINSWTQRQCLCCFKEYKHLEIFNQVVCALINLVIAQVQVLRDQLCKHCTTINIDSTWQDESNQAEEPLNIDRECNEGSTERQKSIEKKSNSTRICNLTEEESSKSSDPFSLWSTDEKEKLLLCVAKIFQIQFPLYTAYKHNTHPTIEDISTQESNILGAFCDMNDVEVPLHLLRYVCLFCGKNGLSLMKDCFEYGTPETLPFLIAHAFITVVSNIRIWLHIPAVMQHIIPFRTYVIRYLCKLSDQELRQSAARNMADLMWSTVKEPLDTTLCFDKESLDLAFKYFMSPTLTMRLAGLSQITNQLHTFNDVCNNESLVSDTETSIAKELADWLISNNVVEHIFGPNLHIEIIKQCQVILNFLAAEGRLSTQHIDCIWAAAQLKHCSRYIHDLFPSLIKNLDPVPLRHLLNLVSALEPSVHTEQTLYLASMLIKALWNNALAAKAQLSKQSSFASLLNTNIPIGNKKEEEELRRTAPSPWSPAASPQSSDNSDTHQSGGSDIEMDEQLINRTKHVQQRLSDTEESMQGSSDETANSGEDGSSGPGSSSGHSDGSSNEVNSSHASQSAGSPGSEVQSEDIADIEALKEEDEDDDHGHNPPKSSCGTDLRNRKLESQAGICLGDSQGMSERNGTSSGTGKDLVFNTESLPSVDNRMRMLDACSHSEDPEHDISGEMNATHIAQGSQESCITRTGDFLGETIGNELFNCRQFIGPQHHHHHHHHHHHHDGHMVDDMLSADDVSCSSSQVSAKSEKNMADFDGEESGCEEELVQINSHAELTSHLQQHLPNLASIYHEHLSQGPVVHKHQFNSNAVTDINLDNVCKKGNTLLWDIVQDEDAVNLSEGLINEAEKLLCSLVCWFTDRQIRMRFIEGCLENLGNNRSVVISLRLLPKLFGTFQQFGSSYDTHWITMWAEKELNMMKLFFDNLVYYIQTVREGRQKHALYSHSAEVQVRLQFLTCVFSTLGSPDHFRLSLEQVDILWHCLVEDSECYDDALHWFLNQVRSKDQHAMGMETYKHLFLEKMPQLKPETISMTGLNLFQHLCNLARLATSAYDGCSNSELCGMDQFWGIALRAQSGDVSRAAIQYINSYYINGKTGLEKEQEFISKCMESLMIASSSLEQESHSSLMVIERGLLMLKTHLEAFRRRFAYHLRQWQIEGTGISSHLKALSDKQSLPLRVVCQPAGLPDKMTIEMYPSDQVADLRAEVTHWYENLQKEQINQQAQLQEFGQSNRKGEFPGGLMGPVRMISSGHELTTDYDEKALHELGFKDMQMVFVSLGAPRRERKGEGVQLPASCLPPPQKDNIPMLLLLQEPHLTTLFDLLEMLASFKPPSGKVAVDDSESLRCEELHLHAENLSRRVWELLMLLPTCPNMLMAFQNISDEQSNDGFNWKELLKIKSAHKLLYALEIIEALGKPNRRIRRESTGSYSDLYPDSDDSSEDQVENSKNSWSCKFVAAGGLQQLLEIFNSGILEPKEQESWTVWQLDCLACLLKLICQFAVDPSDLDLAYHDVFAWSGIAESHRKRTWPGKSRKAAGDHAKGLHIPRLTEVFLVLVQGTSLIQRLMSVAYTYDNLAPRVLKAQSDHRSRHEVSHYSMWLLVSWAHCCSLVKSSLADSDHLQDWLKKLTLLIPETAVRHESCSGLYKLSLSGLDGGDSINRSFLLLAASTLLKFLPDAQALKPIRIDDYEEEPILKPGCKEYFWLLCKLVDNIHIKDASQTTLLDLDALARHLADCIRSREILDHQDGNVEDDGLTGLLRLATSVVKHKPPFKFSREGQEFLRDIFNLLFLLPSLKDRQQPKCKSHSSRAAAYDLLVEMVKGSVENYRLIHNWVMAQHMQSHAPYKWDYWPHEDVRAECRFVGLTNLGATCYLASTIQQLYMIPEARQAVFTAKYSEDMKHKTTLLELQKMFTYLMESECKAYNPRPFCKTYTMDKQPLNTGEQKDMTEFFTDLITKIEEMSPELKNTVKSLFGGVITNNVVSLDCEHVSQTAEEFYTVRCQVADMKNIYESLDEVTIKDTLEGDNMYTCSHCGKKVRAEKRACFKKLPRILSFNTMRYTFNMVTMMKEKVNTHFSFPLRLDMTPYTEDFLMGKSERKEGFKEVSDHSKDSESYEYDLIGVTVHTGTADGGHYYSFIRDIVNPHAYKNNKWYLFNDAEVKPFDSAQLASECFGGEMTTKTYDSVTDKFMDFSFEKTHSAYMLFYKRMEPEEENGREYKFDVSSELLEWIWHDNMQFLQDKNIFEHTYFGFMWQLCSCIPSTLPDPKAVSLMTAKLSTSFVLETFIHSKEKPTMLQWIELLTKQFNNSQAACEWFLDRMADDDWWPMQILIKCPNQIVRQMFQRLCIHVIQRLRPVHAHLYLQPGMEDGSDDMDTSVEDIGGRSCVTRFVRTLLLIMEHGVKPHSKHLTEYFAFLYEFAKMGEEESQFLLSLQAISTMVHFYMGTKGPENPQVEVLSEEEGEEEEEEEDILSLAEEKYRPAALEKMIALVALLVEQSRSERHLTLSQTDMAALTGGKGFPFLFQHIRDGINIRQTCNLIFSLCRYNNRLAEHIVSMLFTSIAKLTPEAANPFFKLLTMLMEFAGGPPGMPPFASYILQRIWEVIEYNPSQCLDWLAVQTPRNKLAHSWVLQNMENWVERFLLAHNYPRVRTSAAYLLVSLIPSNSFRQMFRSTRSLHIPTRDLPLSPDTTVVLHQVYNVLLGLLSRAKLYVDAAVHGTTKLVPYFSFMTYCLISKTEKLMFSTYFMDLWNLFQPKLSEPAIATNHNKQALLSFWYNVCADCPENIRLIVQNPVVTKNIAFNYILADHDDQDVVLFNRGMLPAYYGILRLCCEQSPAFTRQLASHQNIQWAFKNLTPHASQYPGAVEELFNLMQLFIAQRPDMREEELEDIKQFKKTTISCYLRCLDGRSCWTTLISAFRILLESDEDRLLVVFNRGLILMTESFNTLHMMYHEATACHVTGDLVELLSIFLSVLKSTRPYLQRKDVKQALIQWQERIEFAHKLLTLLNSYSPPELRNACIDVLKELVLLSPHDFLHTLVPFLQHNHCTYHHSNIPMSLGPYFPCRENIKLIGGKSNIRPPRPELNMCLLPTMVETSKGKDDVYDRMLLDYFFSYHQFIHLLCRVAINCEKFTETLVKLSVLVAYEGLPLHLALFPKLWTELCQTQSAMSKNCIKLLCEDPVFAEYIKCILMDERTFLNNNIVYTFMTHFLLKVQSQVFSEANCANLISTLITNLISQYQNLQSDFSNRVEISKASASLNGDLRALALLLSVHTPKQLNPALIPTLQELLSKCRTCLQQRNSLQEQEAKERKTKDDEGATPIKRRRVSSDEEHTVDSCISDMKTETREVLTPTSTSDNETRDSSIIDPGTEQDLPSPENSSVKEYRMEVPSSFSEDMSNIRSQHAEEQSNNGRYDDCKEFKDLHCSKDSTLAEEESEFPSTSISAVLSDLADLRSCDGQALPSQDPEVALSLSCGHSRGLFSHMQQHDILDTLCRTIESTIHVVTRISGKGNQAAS
Summary of the method: (§1)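 Labelled DUBs were enriched with NeutrAvidin, digested with LysC and trypsin, and run by diaPASEF LC-MS/MS. The labelling used Biotin-Ahx-Ub-VS at 0.5 µM final for 1 h on HEK293T lysate (495 µg per sample) previously treated in triplicate with fragment at 200 µM or vehicle for 3 h. Values are average log2 fragment/vehicle ratios by unpaired t-test on global-median-normalised Spectronaut quantities of proteins with ≥2 unique peptides.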

USP36 = target: T1, USP36 (UniProt Q9P275)
T1 sequence (whole entry): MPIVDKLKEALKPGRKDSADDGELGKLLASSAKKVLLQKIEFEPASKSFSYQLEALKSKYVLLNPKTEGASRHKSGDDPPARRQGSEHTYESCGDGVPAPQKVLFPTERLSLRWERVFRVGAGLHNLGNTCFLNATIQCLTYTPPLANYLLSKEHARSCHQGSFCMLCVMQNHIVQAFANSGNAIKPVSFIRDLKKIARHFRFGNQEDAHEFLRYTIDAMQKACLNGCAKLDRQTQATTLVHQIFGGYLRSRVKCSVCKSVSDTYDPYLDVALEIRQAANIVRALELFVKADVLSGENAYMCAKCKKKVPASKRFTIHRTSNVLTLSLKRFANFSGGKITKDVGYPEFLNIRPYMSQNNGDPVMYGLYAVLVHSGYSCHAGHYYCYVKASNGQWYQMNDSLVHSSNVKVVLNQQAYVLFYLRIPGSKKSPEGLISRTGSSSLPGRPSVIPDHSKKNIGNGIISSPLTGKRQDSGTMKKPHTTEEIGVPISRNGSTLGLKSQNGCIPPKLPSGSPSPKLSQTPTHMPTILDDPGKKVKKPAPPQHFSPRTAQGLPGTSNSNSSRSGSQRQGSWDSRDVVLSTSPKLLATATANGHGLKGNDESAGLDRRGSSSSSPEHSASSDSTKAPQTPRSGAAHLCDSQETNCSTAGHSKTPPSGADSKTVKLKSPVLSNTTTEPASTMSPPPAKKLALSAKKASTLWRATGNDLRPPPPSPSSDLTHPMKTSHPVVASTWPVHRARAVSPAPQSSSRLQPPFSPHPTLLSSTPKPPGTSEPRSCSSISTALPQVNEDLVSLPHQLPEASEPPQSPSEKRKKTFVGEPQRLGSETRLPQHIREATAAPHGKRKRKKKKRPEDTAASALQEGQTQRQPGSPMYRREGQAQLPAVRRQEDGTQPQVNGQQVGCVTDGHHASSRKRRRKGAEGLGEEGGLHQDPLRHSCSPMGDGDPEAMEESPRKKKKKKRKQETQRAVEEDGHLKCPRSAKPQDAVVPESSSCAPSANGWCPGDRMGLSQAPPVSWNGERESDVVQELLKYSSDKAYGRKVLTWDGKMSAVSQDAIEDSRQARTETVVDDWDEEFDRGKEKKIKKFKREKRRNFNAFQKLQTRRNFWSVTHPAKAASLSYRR
Summary of the method: as §1

USP38 = target: T2, USP38 (UniProt Q8NB14)
T2 sequence (whole entry): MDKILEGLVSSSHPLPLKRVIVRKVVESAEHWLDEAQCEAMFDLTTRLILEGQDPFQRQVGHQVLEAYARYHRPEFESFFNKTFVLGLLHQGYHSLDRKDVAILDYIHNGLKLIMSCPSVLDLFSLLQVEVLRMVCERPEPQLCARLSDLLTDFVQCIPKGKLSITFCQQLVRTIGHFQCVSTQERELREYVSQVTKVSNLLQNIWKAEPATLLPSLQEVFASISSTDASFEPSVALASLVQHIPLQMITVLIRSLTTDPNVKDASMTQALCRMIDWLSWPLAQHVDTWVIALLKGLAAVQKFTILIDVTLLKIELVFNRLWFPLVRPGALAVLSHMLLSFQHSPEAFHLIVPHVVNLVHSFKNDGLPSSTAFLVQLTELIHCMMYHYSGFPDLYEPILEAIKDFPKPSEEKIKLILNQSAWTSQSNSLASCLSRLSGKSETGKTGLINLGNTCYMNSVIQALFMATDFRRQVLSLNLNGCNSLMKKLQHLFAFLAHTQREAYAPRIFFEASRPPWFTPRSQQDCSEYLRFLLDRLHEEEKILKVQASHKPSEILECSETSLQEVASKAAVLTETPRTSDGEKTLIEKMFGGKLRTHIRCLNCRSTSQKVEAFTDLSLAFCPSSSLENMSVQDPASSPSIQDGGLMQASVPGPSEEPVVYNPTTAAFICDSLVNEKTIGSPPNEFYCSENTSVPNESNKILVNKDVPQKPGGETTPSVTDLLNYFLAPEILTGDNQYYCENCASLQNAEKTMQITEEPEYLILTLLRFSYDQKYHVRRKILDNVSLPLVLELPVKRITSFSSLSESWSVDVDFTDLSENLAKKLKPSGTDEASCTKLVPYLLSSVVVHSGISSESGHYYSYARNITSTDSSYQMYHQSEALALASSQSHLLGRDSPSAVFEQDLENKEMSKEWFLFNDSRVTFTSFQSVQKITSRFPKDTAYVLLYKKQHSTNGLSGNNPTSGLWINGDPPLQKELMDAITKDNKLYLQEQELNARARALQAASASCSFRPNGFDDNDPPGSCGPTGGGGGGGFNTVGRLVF
Summary of the method: as §1

USP39 = target: T3, USP39 (UniProt Q53GS9)
T3 sequence (whole entry): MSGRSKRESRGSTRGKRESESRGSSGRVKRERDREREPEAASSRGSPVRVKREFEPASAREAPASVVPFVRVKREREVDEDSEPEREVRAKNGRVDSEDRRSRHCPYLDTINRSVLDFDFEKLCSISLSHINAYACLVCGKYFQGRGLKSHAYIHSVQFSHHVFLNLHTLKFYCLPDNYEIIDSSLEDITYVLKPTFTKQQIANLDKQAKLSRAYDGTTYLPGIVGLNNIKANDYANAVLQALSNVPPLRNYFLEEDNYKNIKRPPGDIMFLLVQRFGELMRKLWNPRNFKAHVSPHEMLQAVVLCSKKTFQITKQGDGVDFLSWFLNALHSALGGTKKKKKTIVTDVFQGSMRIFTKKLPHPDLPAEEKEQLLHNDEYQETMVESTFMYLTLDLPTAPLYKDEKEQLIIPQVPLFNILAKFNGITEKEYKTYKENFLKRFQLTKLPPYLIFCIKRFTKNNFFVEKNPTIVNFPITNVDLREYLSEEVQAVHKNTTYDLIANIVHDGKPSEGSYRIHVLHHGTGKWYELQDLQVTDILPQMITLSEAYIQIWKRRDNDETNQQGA
Summary of the method: as §1

USP4 = target: T4, USP4 (UniProt Q13107)
T4 sequence (whole entry): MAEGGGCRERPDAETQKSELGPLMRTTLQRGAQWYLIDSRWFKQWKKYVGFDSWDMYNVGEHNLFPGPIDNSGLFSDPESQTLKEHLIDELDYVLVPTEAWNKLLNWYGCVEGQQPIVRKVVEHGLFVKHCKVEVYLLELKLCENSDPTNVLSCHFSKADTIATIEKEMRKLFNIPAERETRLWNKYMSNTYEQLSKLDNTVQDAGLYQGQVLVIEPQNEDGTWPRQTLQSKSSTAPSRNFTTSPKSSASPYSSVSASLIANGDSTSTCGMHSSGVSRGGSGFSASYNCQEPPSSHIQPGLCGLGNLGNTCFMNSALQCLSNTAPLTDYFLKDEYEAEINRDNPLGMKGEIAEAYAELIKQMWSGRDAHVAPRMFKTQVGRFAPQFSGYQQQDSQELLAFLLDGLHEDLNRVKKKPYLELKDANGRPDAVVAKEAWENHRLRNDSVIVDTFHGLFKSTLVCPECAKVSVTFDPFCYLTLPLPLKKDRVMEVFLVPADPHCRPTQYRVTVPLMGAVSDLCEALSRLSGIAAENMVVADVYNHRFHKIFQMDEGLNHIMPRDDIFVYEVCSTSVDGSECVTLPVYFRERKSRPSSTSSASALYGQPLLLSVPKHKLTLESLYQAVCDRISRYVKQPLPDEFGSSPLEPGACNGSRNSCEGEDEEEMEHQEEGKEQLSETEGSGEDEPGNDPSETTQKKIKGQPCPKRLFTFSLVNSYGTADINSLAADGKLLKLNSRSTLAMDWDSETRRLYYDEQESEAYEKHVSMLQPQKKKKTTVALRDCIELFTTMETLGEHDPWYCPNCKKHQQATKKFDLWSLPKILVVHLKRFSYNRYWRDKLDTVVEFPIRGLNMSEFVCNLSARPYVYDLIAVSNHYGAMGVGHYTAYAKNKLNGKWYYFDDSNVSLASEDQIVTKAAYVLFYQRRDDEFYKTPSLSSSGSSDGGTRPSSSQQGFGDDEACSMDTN
Summary of the method: as §1

Measured: log2 ratio of Biotin-Ahx-Ub-VS probe labelling

O=C(CCl)Nc1ccc(Cl)c(F)c1
inactive: USP34 -0.317 | USP36 -0.136 | USP38 -0.0529 | USP39 4.5e-05 | USP4 -0.159
